High-throughput results deposited in PubChem BioAssay by several laboratories.
Jurkat NFkB inh = inhibitors of the PMA/ionomycin-induced NF-kB reporter in Jurkat cells; PMA/ionomycin-induced NF-kB luciferase reporter, luminescence; inhibition, % at 4 µM; 0.53% of 330,000 active; AID 435003; in the data active means inhibition above about 50%
TMEM16A inh = mouse TMEM16A channel inhibition, primary screen | HEK293 TMEM16A/YFP iodide influx fluorescence, ionomycin | 1.2% of 310,000 active | AID 588511 | normalized B-score (activity score, 25-100; higher = stronger inhibition) at 10 µM;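 active means ratio plate-corrected score three or more library SD toward inhibition, starting fluorescence score within five deviations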;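 further: score derived from kinetic fluorescence span divided by baseline fluorescence per well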
KLF5 inhibitor = inhibitors of KLF5 expression | DLD-1 KLF5 promoter-luciferase reporter, luminescence | 0.23% of 290,000 active | inhibition, % at 5 µM;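 active means inhibition above a per-plate limit of that plate's mean compound inhibition plus 3 SD, cut at about 60% in these data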;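 further: 0% = DMSO wells and 100% = LY294002 at 200 µM; higher means less KLF5 promoter-driven luciferase light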
697 NFkB inh = inhibitors of the PMA/ionomycin-induced NF-kB reporter in 697 B cells. 0.33% of 330,000 active. inhibition, % at 4 µM. 697 B-cell NF-kB luciferase reporter, 16 h; in the data active means inhibition above about 35%
aSyn UTR inh = MLPCN primary screen, SNCA 5' untranslated region | alpha-synuclein 5'UTR reporter, inhibitor activity | inhibition, % (tested at 7.5 µM) | 0.82% of 300,000 active | AID 1813; in the data active means inhibition above about 60%;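 further: H4 neuroglioblastoma cells stably carrying SNCA 5'UTR luciferase fusion; 0% = DMSO wells and 100% = positive control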
TMEM16A act = activates or potentiates the mouse TMEM16A chloride channel | Q8BHY3 | HEK293 TMEM16A/YFP-H148Q/I152L, iodide quench fluorescence; hits give low values | B-score at 10 µM | 0.3% of 340,000 active;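 active means fluorescence-ratio B-score plate-corrected deviation score at least 3 library SD below zero, with starting fluorescence score within 5 deviations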;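 further: channel opened by trigger with iodide after compound preincubation; score built on the fluorescence ratio of max minus min over baseline; more negative score means more quench and so TMEM16A activation or potentiation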
TMEM16A reconf = reconfirmed blocker of mouse TMEM16A calcium-activated chloride channel | 39% of 2,300 active | HEK293 TMEM16A/YFP-H148Q, iodide quench fluorescence; ionomycin added to raise cell calcium | inhibition, % at 10 µM | AID 652189 | shares compounds with TMEM16A inh;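 active means mean duplicate percent inhibition, scaled so buffer wells are 0 and the reference blocker 100, over three buffer SD above buffer mean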
TMEM16A Ca cntr = counter-screen for TMEM16A inhibitors: effect on calcium mobilization; shares compounds with TMEM16A inh; TMEM16A/YFP HEK293, Fluo4 calcium mobilization; calcium response (% of ionomycin), % at 10 µM; 2% of 2,300 active; AID 652231;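 active means duplicate-averaged calcium signal over 20% of the ionomycin maximum, relative to buffer baseline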;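 further: each well's signal is peak minus trough fluorescence divided by its pre-addition baseline; 0% = buffer wells and 100% = ionomycin wells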
YFP-HEK293 quench = counter-screen for TMEM16A inhibitors: effect in parental YFP-HEK293 cells. 2,300 tested, under 10 active. AID 652233. YFP ratio F(max-min)/F0 at 10 µM. iodide YFP quench, ionomycin. shares compounds with TMEM16A inh;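 active means yellow fluorescent protein signal ratio exceeding the buffer control mean by over 5 SD of those controls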;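 further: ratio is mean of duplicate wells from kinetic YFP trace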
ClC-1 rat inh = selectivity of TMEM16A inhibitors: inhibition of rat ClC-1 chloride channel | AID 652236 | CHO ClC-1-YFP, iodide influx fluorescence quench; iodide control reads 0, buffer control 100 | 2,300 tested, under 10 active | shares compounds with TMEM16A inh | ratio percent, % at 10 µM;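 active means duplicate-mean ratio percent above the mean of iodide-only control wells, which defines zero, plus 5 of their SD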;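 further: higher percent means stronger block of ClC-1 iodide influx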
Target sequence (P35524 whole entry, looked up): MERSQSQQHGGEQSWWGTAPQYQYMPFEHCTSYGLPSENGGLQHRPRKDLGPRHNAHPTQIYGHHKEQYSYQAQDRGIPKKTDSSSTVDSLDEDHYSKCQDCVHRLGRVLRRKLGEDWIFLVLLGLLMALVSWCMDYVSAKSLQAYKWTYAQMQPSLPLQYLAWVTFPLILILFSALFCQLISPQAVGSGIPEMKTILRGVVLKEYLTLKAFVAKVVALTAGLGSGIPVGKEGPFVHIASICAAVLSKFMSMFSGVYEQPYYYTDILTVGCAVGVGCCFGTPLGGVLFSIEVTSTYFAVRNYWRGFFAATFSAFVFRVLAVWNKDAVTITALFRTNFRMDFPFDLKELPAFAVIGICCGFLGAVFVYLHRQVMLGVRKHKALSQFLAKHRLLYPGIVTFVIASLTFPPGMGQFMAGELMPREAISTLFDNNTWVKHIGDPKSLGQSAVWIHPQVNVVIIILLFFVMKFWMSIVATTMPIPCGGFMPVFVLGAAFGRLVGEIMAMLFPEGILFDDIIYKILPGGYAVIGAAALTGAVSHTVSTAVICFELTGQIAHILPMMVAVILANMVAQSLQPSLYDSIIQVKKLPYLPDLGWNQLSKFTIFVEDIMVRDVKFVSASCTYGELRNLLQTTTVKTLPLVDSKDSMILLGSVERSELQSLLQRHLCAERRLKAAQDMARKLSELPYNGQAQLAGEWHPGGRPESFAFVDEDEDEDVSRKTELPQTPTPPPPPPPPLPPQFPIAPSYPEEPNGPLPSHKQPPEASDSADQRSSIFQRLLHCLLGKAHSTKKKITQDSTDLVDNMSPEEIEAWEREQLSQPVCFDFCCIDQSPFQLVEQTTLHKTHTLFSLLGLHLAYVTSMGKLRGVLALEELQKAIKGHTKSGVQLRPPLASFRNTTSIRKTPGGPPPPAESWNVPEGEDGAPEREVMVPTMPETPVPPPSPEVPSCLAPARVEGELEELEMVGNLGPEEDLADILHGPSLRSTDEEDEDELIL
* = called active by the depositor; i = inactive; . = no result shown. Only some compounds are listed: those with a hit (about 2.5% of all), similar ones and a draw of the others.

SMILES	Jurkat NFkB inh	TMEM16A inh	KLF5 inhibitor	697 NFkB inh	aSyn UTR inh	TMEM16A act	TMEM16A reconf	TMEM16A Ca cntr	YFP-HEK293 quench	ClC-1 rat inh
COc1ccc(C)cc1S(=O)(=O)N1CCN(C(=O)c2ncoc2-c2cccc(F)c2)CC1	-4	i	-13	-12	-14	i	.	.	.	.
COc1ccc(CNC(=O)Cc2ccc(NC(=O)C3=C(C)OCCS3)cc2)cc1	11	i	10	-115	-13	i	.	.	.	.
Cn1c(=O)c2c(nc(NCc3ccco3)n2C)n(C)c1=O	-4	i	5	6	29	i	.	.	.	.
CCCCCCOc1ccc(/C(N)=N/O)cc1	-56	i	-100	-58	-173	i	.	.	.	.
COCCNC(=S)N/N=C/c1c2ccccc2cc2ccccc12	1	i	-11	-10	15	i	30%*	i	-0.6	5
C=CCn1c(=O)c(C(=O)Nc2ccc(C)cc2)c(O)c2ccccc21	-22	i	-49	-47	-76	i	i	i	-1.1	-12
Cc1ccc(Nc2nc(-c3cccs3)cs2)nc1	-149	100*	-34	-235	47	i	i	i	-0.8	-12
COc1ccc(C2(O)CCN(CC(=O)Nc3nc(-c4ccccc4)cs3)CC2)cc1	9	25*	-16	-9	-54	i	36%*	i	-0.81	-29
NN=C1c2ccccc2-c2ccc(N)cc21	.	.	.	.	.	i	.	.	.	.
COc1ccc(/C=C2\SC(=S)N(NS(=O)(=O)c3ccc(C)cc3)C2=O)c(OC)c1	-12	25*	-24	15	4	i	23%*	i	-0.99	-14
O=C1CCCCCN1C(=O)c1ccccc1	.	.	.	.	.	i	.	.	.	.
COc1ccccc1OCC(=O)NN=C(Cc1ccccc1)Cc1ccccc1	0	i	-32	16	1	i	.	.	.	.
Cc1noc(C)c1S(=O)(=O)Nc1ccc2c(c1)C(=O)N([C@H](C)CO)C[C@@H](C)[C@@H](CN(C)Cc1ccc3c(c1)OCO3)O2	7	.	.	-6	.	i	.	.	.	.
Cc1cccc(N2CCN(C(=O)CN3CCOc4ccccc43)CC2C)c1 (configuration not stated)	12	25*	-11	1	-8	i	i	i	-1.1	-12
CCOc1ccc(C(=O)N2CCC(C(=O)c3ccc4c(c3)OCCO4)CC2)cc1	12	100*	-12	-4	-6	i	i	i	-1.2	-12
Cc1cc(C(=O)Nc2c(C)nn(Cc3c(Cl)cccc3Cl)c2C)no1	-29	i	-9	-98	49	i	.	.	.	.
Cc1ccc(Cl)cc1N1CCN(C(=O)c2cc3c(=O)n(C)c4ccccc4c3n2C)CC1	10	100*	-43	-22	33	i	29%*	i	-1.1	-36
CCCCn1c(CN2CCN(c3cccc(Cl)c3)CC2)nc2c1c(=O)n(C)c(=O)n2C	9	25*	-8	-1	4	i	i	i	-1.1	-12
COc1ccc(NC(=O)c2csc(Cc3ccccc3)n2)cc1	-15	25*	-50	7	-110	i	i	i	-1.1	-4
Cc1ccc(CNn2cnnc2SCc2ccc(F)cc2)cc1	2	100*	-5	-3	9	i	i	i	-1.3	4
